PubChem BioAssay (NCATS)
Results filed as inconclusive are left out. The source made the active and inactive calls. The call rests on the fitted dose curve.

Target: Cytochrome P450 1A2 (Homo sapiens) (UniProt P05177)
Test: p450-cyp1a2 (AID 410)
Conditions: recombinant CYP1A2, luciferin-ME demethylation, luminescence; series mostly up to 57 µM
How it was run: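 20nM CYP1A2, 100uM Luciferin-ME (=Km), 100mM KPO4; cpd 10 min RT; +NADPH regen, 60 min RT; stop/detect 20 min; luminescence. Normalized to furafylline 57 uM = full inhibition.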
Potency means the concentration at half of the fitted maximal effect.

Cytochrome P450 1A2 (Homo sapiens), sequence (P05177 whole entry, looked up): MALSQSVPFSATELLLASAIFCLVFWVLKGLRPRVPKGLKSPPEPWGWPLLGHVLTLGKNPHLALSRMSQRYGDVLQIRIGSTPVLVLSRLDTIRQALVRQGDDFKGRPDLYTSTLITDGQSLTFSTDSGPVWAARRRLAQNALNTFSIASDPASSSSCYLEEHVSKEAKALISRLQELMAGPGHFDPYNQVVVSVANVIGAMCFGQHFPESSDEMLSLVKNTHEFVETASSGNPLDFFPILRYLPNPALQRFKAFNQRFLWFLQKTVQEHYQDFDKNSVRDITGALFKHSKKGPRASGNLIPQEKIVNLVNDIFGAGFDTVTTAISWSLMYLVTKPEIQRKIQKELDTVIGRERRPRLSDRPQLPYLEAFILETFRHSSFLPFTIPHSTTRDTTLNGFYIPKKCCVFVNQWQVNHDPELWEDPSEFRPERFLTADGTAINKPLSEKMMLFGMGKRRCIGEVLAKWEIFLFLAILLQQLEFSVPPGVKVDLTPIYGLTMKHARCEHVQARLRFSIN

Potency, active:
COc1ccccc1-c1nc(NCc2cccs2)c2ccccc2n1 631 nM
CCNc1ncc2nc(-c3cccs3)c(=O)n(C[C@H]3CCCO3)c2n1 2510 nM
COc1ccccc1-c1nccc(NCc2cccnc2)n1 200 nM
c1ccc(CNc2nc(-c3ccoc3)nc3ccccc23)cc1 631 nM
c1csc(CNc2nc(-c3ccoc3)nc3ccccc23)c1 316 nM
N#Cc1cccc(-c2nc(NCc3cccs3)c3ccccc3n2)c1 316 nM
CN(Cc1ccco1)c1ncncc1-c1ccc2c(c1)OCO2 200 nM
CN(Cc1ccco1)c1ncncc1-c1cccnc1 5010 nM
Cc1noc(C)c1-c1nc(N(C)C)c2ccccc2n1 39.8 nM
CN(Cc1ccco1)c1nc(-c2ccc3c(c2)OCO3)nc2ccccc12 501 nM
O=c1c(-c2cccs2)nc2cncnc2n1-c1ccccc1 12600 nM
COc1ccc(-c2nc3cnc(N4CCOCC4)nc3n(Cc3cccs3)c2=O)cc1 2510 nM
CS(=O)(=O)Nc1cccc(-c2cc(NCc3ccccc3)ncn2)c1 12600 nM
COc1ccccc1-c1cncnc1NCc1ccccc1 12600 nM
CCNc1ncc2nc(-c3cccs3)c(=O)n(-c3ccccc3)c2n1 1580 nM
COc1cccc(-c2nccc(NCc3cnc(C)cn3)n2)c1 501 nM
COc1ccc(CNc2ncncc2-c2ccc(N(C)C)cc2)c(OC)c1 631 nM
